According to PubChem BioAssay (NCI):
Compounds without any hit were thinned out: in the full panel of roughly 79,000, 15% have a hit. Activity calls are given as the source filed them. No stated cut-off is given here; in the data, active means growth inhibition above about 70%; inactive means the rest.

Experiment: NCI Yeast Anticancer Drug Screen. Data for the wt2 strain (AID 169);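 further: 0% = growth of vehicle-treated yeast cultures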
Conditions: S. cerevisiae wt2 strain growth inhibition, stronger effect = higher value
Method: Growth inhibition of yeast strains with defined genetic alterations is measured as a screen for potential anti-cancer activity. Selected strains with alterations in DNA damage repair or cell cycle control were exposed to compounds and growth inhibition was measured relative to vehicle treated controls. The strain used in this assay is wt2

Structure (SMILES)	growth inhibition (at 1.2 µM)	growth inhibition (at 3.7 µM)	growth inhibition (at 11.0 µM)	growth inhibition (at 33.0 µM)	growth inhibition (at 100.0 µM)
Cc1ccccc1C1=C(CC(=O)O)c2ccccc2CC1C (stereo not given)	5% (inactive)	7% (inactive)	37% (inactive)	97% (active)	98% (active)
CC1=NN(C(=O)CC(=O)N(C(=O)c2ccccc2)c2ccc(Cl)cc2)C(=O)C1N=Nc1ccc([N+](=O)[O-])cc1 (stereo not given)	-4% (inactive)	7% (inactive)	64% (inactive)	87% (active)	82% (active)
C[Si](C)(C)Cc1ccccc1C(=O)O	-1% (inactive)	-3% (inactive)	-1% (inactive)	52% (inactive)	99% (active)
O=C(Cc1ccccc1F)NC1=C(Cl)C(=O)c2ccccc2C1=O	-9% (inactive)	3% (inactive)	-8% (inactive)	-1% (inactive)	-4% (inactive)
O=C(Cc1ccccc1)c1ccc(O)cc1	-10% (inactive)	-17% (inactive)	-10% (inactive)	58% (inactive)	87% (active)
O=C(Nn1c(-c2ccccc2)nc2ccccc2c1=O)c1ccc(Cl)cc1	5% (inactive)	6% (inactive)	5% (inactive)	51% (inactive)	95% (active)
CCCCOc1ccc(Nc2c3ccccc3nc3ccccc23)cc1	7% (inactive)	-10% (inactive)	75% (active)	98% (active)	78% (active)
Oc1ccc(Br)cc1C=Nc1cccc(C(F)(F)F)c1	-1% (inactive)	-1% (inactive)	0% (inactive)	10% (inactive)	65% (inactive)
